The results in this text go back to PubChem BioAssay (NCI).

This is part of a sample that, as a whole, favours compounds with a hit. Of some 83,000 tested, about 20% had one in any assay.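 Cell lines were cultured in 96-well plates, exposed to a single compound concentration, and assessed for percent growth 48 hours later.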 A number with no mark means an inactive call. The source made the active and inactive calls. How the source made its calls: active means growth percent below 10; inactive means the rest.

What all share (test): NCI-60 one-dose screen, 48 h (100 = growth as untreated, 0 = no growth, -100 = all killed)
One assay concerns SK-MEL-2 melanoma. To be noted: 10 µM unless noted.
Another assay deals with EKVX NSCLC. To be noted: 10 µM unless noted.
The next assay has as its system SN12C renal. To be noted: 10 µM unless noted.
In the next assay the test system is UO-31 renal. To be noted: 10 µM unless noted.
The next assay has as its system TK-10 renal. To be noted: 10 µM unless noted.
The test system of a further assay is ACHN renal. To be noted: 10 µM unless noted.
Another assay deals with CAKI-1 renal. To be noted: 10 µM unless noted.
The next assay concerns A498 renal. To be noted: 10 µM unless noted.
The next assay deals with CCRF-CEM leukemia. To be noted: 10 µM unless noted.
The subject of another assay is MOLT-4 leukemia. To be noted: 10 µM unless noted.
The subject of another assay is SR leukemia. To be noted: 10 µM unless noted.
For the next assay, the system named is RPMI-8226 leukemia. To be noted: 10 µM unless noted.
For the next assay, the system named is OVCAR-8 ovarian. To be noted: 10 µM unless noted.
In the next assay the test system is OVCAR-5 ovarian. To be noted: 10 µM unless noted.
For a further assay, the system named is SK-OV-3 ovarian. To be noted: 10 µM unless noted.
In the next assay the test system is IGROV1 ovarian. To be noted: 10 µM unless noted.
The next assay deals with OVCAR-3 ovarian. To be noted: 10 µM unless noted.
For the next assay, the system named is HS 578T breast. To be noted: 10 µM unless noted.
The next assay has as its system NCI/ADR-RES ovarian. To be noted: 10 µM unless noted.
The test system of a further assay is OVCAR-4 ovarian. To be noted: 10 µM.

Take `CC1=CCc2ccccc21`: the growth is 140% in the assay with SK-MEL-2 melanoma; 110% in the assay on EKVX NSCLC; 88% in the assay with SN12C renal; 70.8% in the assay on UO-31 renal; 103% in the assay with TK-10 renal; 98.6% in the assay on ACHN renal. The growth in the assay on CAKI-1 renal was 87.7%; in the assay with A498 renal it was 89.9%; in the assay on CCRF-CEM leukemia, 94.3%; with MOLT-4 leukemia it was 97%; with SR leukemia, 98.6%; in the assay with RPMI-8226 leukemia, 95%. The growth in the assay with OVCAR-8 ovarian was 101%; in the assay on OVCAR-5 ovarian, 102%; in the assay with SK-OV-3 ovarian, 101%; in the assay on IGROV1 ovarian, 88.5%; in the assay on OVCAR-3 ovarian it was 106%; in the assay with HS 578T breast, 98.3%. For the same molecule, the growth in the assay on NCI/ADR-RES ovarian was 98.1%.

On to `CCN1CCN(CC(=O)Nc2nc3ccc(NCc4ccc(Cl)cc4)cc3s2)CC1`, for which the growth with SK-MEL-2 melanoma is 86.4%; in the assay on EKVX NSCLC, 86.3%; in the assay with SN12C renal, 68.4%; with UO-31 renal, 59.6%; with TK-10 renal, 96.8%; with ACHN renal it was 83.3%. Also, the growth was 68.3% with CAKI-1 renal; 58.4% in the assay on A498 renal; 50% in the assay on CCRF-CEM leukemia; 54.4% in the assay with MOLT-4 leukemia; 15.8% with SR leukemia; 39.6% in the assay with RPMI-8226 leukemia. Besides, the growth in the assay with OVCAR-8 ovarian is 78%; with OVCAR-5 ovarian it was 74.6%; in the assay with OVCAR-4 ovarian, 80.4%; in the assay with IGROV1 ovarian it was 70.9%; in the assay on OVCAR-3 ovarian it was 62.1%; in the assay with HS 578T breast it was 70.5%. Further, the growth with NCI/ADR-RES ovarian was 82.6%.

Regarding `O=C(Nc1ccccc1)Nc1ccc(C(=O)/C=C/c2ccc(N3CCCC3)cc2)cc1`, the growth in the assay on SK-MEL-2 melanoma is 17.9%; in the assay on EKVX NSCLC it was 74.2%; in the assay with SN12C renal it was 66.5%; in the assay with UO-31 renal, 67.7%; in the assay on TK-10 renal, 102%; in the assay with ACHN renal, 83.6%. Further, the growth in the assay with CAKI-1 renal was 61.7%; in the assay with A498 renal, 45.9%; in the assay with CCRF-CEM leukemia, 72.6%; in the assay on MOLT-4 leukemia, 67.5%; in the assay with SR leukemia, 98.9%; in the assay with RPMI-8226 leukemia, 78.3%. The growth with OVCAR-8 ovarian is 81.7%; in the assay with OVCAR-5 ovarian it was 83.2%; in the assay on SK-OV-3 ovarian, 66.1%; in the assay on IGROV1 ovarian, 92.1%; in the assay on OVCAR-3 ovarian, 43%; with HS 578T breast, 38.2%. Also, the growth in the assay with NCI/ADR-RES ovarian was 28.6%.

Turning to `CC1=CC[C@@H]2C(C)(C)[C@@H](O)CC[C@@]2(C)[C@@H]1COc1ccc2ccc(=O)oc2c1`, the growth in the assay on SK-MEL-2 melanoma is 68.1%; in the assay on EKVX NSCLC, 72.4%; with SN12C renal, 32.5%; with UO-31 renal, 2.21% (active); with TK-10 renal, 82.3%; in the assay with ACHN renal, 48.6%. For the same molecule, the growth in the assay on CAKI-1 renal is 36.5%; with A498 renal it was 83.2%; in the assay on CCRF-CEM leukemia it was 41.7%; in the assay with MOLT-4 leukemia, 37.3%; with SR leukemia it was 71.5%; in the assay on RPMI-8226 leukemia, 19.8%. For the same molecule, the growth was 30.5% in the assay with OVCAR-8 ovarian; 98% in the assay on OVCAR-5 ovarian; 31% with OVCAR-4 ovarian; 57.9% in the assay on IGROV1 ovarian; 41.2% in the assay with OVCAR-3 ovarian; 44.2% with HS 578T breast. In addition, in the assay with NCI/ADR-RES ovarian, the growth is 17.5%.

Consider `O=c1cc(-c2ccccc2)oc2cc(OCc3cn(Cc4ccc(F)cc4)nn3)cc(O)c12`, for which the growth was -39.8% [100 µM] (active) with SK-MEL-2 melanoma; 60.1% [100 µM] with EKVX NSCLC; 58.1% [100 µM] in the assay on SN12C renal; 67% [100 µM] in the assay on UO-31 renal; 0.593% [100 µM] (active) in the assay on TK-10 renal; 5.21% [100 µM] (active) in the assay with ACHN renal. In addition, the growth with CAKI-1 renal is 58.7% [100 µM]; in the assay on A498 renal, 63.1% [100 µM]; with CCRF-CEM leukemia, 109% [100 µM]; in the assay on MOLT-4 leukemia, 95.5% [100 µM]; with SR leukemia, 96.8% [100 µM]; in the assay on RPMI-8226 leukemia it was 93.7% [100 µM]. The growth in the assay with OVCAR-8 ovarian was 20.4% [100 µM]; in the assay on OVCAR-5 ovarian, 83.7% [100 µM]; in the assay with SK-OV-3 ovarian, 20.6% [100 µM]; with IGROV1 ovarian, 31.2% [100 µM]; in the assay with OVCAR-3 ovarian it was 61.7% [100 µM]; in the assay on HS 578T breast, 9.08% [100 µM] (active). Further, the growth in the assay on NCI/ADR-RES ovarian was 43.2% [100 µM].

Regarding `C=C(C)[C@@H]1CC[C@]2(C(=O)NCCNCCNCCN)CC[C@]3(C)[C@H](CC[C@@H]4[C@@]5(C)CC[C@H](O)C(C)(C)[C@@H]5CC[C@]43C)[C@@H]12`, the growth is -65.4% [100 µM] (active) with SK-MEL-2 melanoma; -11.4% [100 µM] (active) with EKVX NSCLC; -53.7% [100 µM] (active) in the assay on SN12C renal; -100% [100 µM] (active) with UO-31 renal; -67.3% [100 µM] (active) in the assay with TK-10 renal; -100% [100 µM] (active) in the assay with ACHN renal. For the same molecule, the growth with CAKI-1 renal was -93.6% [100 µM] (active); in the assay on A498 renal, -32.6% [100 µM] (active); with CCRF-CEM leukemia it was 5.18% [100 µM] (active); with MOLT-4 leukemia, 1.18% [100 µM] (active); in the assay with SR leukemia, -4.72% [100 µM] (active); in the assay on RPMI-8226 leukemia, -8.15% [100 µM] (active). Further, the growth was -12.9% [100 µM] (active) in the assay with OVCAR-8 ovarian; -83.4% [100 µM] (active) in the assay with OVCAR-5 ovarian; -14.2% [100 µM] (active) in the assay with SK-OV-3 ovarian; -81.4% [100 µM] (active) in the assay with IGROV1 ovarian; -66% [100 µM] (active) in the assay with OVCAR-3 ovarian; -23.3% [100 µM] (active) in the assay on HS 578T breast. In addition, the growth in the assay with NCI/ADR-RES ovarian was -13.1% [100 µM] (active).

For the molecule `Clc1ccc2nc(-c3ccc(-c4ccc(/C=N/NC5=NCCN5)cc4)s3)cn2c1`, the growth with SK-MEL-2 melanoma was 110%; in the assay on EKVX NSCLC, 90.8%; with SN12C renal, 88.6%; in the assay on UO-31 renal it was 72.8%; in the assay with TK-10 renal it was 123%; in the assay on ACHN renal, 103%. Also, the growth with CAKI-1 renal was 106%; in the assay on A498 renal, 76.6%; with CCRF-CEM leukemia it was 76.3%; in the assay with MOLT-4 leukemia, 79.7%; in the assay on SR leukemia, 8.33% (active); with RPMI-8226 leukemia, 53.5%. The growth with OVCAR-8 ovarian is 102%; in the assay with OVCAR-5 ovarian, 107%; with OVCAR-4 ovarian it was 87.1%; in the assay with IGROV1 ovarian it was 94.6%; in the assay with OVCAR-3 ovarian, 109%; in the assay with HS 578T breast it was 92.6%. In addition, the growth in the assay on NCI/ADR-RES ovarian is 99.3%.
